# Compound activity: PubChem BioAssay, ICCB-Longwood Screening Facility, Harvard Medical School
# Most compounds without a hit are left out; they make up all but 0.52% or so of the library.
# Sa growth inh: inhibitors of Staphylococcus aureus growth at 42 °C | relative growth, % (concentration not given with the values) | actives 0.53% (n = 170,000) | AID 720641 | S. aureus RN4220 growth, OD600, 20 h; stronger effect = lower value;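 active = relative growth at most 50% at the other temperature and 20+ points below 30 °C, or under 10% at both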
# Sa helicase inh: blocks Staphylococcus aureus DNA helicase. purified S. aureus helicase, fluorescence unwinding assay. inhibition, % (concentration not given with the values). actives 0.05% (n = 120,000). AID 485395; in the data active = inhibition above about 25%, passing the limit was not always enough;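 note: 0% = mean of negative control wells and 100% = mean of positive control wells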
# The depositor's hits bear a star; · = no result shown; ! = a repeat was not active.
SMILES,Sa growth inh,Sa helicase inh
[N-]=[N+]=c1c(=O)ccc2c(=O)c3ccccc3c(=O)c1=2,6.1*,13
CC(C)(C)c1cc(C(c2ccc(O)cc2)N2CCOCC2)cc(C(C)(C)C)c1O (centres undefined),-1.3*,15
O=C(CCCc1c[nH]c2ccccc12)Nc1nnc(-c2ccc(Cl)cc2)o1,88,-5
COc1ccc(OC)c(CCNC(=O)c2ccc(CS(=O)(=O)c3c(Cl)cccc3Cl)o2)c1,101,·
O=C(Nc1ncnc2sccc12)C1CCCCC1,4.5*,8
CN=S(=O)(Nc1ccccc1)c1ccc(C)cc1 (centres undefined),·,12
Cc1ccc(-c2nnn(CC(=O)N(Cc3ccccc3)C(C(=O)NC3CCCC3)c3ccco3)n2)cc1 (centres undefined),114,3
CC(C)(CNC(=O)Nc1ccc(Cl)c(Cl)c1)N1CCOCC1,-0.6*,12
Cc1ccc(CNc2ccc3c(c2)ncn3C2CCCCC2)cc1,-0.5*,-7
Cc1ccc2c(Cl)cc(Cl)c(OCC(=O)Nc3c(F)cccc3F)c2n1,-0.2*,-19
CCCn1cnc2cc(NCc3ccncc3)ccc21,79,10
CCOc1cccc(OCC)c2c(C)[n+](C)c(C)c1-2,123,58*
O=C(NCc1cccnc1)c1ccc(Br)cc1,·,18
N#C/C(=C\c1ccc(Cl)cc1Cl)c1c[nH]c2ccccc12,71,·
COc1cc(Cc2cc(OC)c(C)cc2OC)c(OC)cc1C,98,·
COc1ccc(-c2noc(CNC(=O)Nc3cccc(C)c3)n2)cc1,90,9
CCn1c(SCc2cc(=O)oc3cc(O)ccc23)nc2ccccc21,93,-1
COc1cccc(C(c2cc3c(cc2O)OCO3)N2CCCC2)c1O (centres undefined),1.2*,1
Cc1nc2c(C(=O)NCCc3ccccc3)c[nH]n2c(=O)c1Cl,88,6
Cc1ccccc1Nc1nc(N)nc(CNCCCN2CCCCCC2=O)n1,101,-17
CCN1CCCC1CNC(=O)c1nnc(Cc2ccc(F)cc2)o1 (centres undefined),85,-8
CCOc1cc(/C=C2/SC(=N)N(c3nccs3)C2=O)ccc1OCCN1CCOCC1,8.0*,9
O=c1cc(-c2ccccc2)cc(-c2ccccc2)n1O,79,·
CCCSC(=S)c1c(C)[nH]n(-c2ccc(C)cc2)c1=O,123,·
CC(C)S(=O)(=O)c1oc(-c2ccc(F)cc2)nc1S(=O)(=O)c1ccccc1,1.3*,·
SMILES,Sa growth inh,Sa helicase inh
CCCc1cc(C(=O)Cc2ccc3c(c2)OCO3)c(O)cc1O,·,-19
CCC1Sc2ccc(S(=O)(=O)CCC(=O)N3CCCc4ccccc43)cc2NC1=O (centres undefined),91,-28
O=S(=O)(N=C1SCCS1)c1ccccc1,·,-12
CN1CCc2c(OCc3ccc(Cl)cc3)cccc2C1=O,6.4*,15
CO/N=C(\C(=O)O)c1csc(N)n1,92,17
Cc1ccc(S(=O)(=O)CCC(=O)O)cc1,78,6
COC(=O)C(C)Sc1ncnc2sc(C)c(C)c12 (centres undefined),92,-10
CO[C@H]1C=CO[C@@]2(C)Oc3c(C)c(O)c4c(O)c(c(C=NN5CCN(C6CCCC6)CC5)c(O)c4c3C2=O)NC(=O)C(C)=CC=C[C@H](C)[C@H](O)[C@@H](C)[C@@H](O)[C@@H](C)[C@H](OC(C)=O)[C@@H]1C,3.9*,·
Fc1cccc(-n2nnnc2-c2ccc(Cl)c(Cl)c2)c1,98,·
N#Cc1c(Cl)cccc1NCC1(N2CCOCC2)CCCCC1,82,-10
O=C(O)/C=C/C(=O)Nc1ccc(C2CCCCC2)cc1,146,·
c1cncc(Oc2nc(CN3CCOCC3)nc3sc4c(c23)CCC4)c1,104,-1
CCc1nnc(NC(=O)c2ccc(S(=O)(=O)N3CC(C)CC(C)C3)cc2)o1 (centres undefined),9.0*,6
Cn1c2ccc(F)cc2c2nc3n(c(=O)c21)CCS3,96,-3
Cc1cc(Br)c(N2C(=O)CCC2=O)c(Br)c1,101,·
CCCc1nc(-c2ccccn2)[nH]c(=O)c1Cc1c(F)cccc1Cl,58,35
Cn1ccccc1=S,101,-2
O=C(/C=C/c1ccccc1)Nc1nnc(-c2ccc(Br)cc2)o1,98,1
O=C(CCCN1C(=O)/C(=C\c2ccco2)SC1=S)Nc1cccnc1,80,7
CN(C)c1ccc(C(c2cc3c(cc2O)OCO3)N2CCCCC2)cc1 (centres undefined),0.9*,6
O=C1/C(=C/c2cccnc2)SC(=S)N1C1CCCC1,7.2*,8
CO[C@@]12[C@@H]3NC3CN1C1=C(C(=O)C(N)=C(C)C1=O)[C@@H]2COC(N)=O (some centres undefined),0.2*,·
Cc1noc(C)c1COc1cccc(C(=O)OCN2C(=O)c3ccccc3C2=O)c1,82,-4
CCn1c(O)c(N=NC(N)=S)c2ccccc21,64,9
CCC[C@@H]1C[C@@H](C(=O)N[C@@H](C2O[C@H](SC)[C@H](O)[C@@H](O)[C@H]2O)[C@H](C)Cl)N(C)C1 (some centres undefined),-1.1*,·
SMILES,Sa growth inh,Sa helicase inh
COc1ccc(S(=O)(=O)N2CCc3ccccc32)cc1C(=O)NC(C)(C)C,82,9
O=C(CCc1ccccc1)Nc1nnc(-c2ccccc2)o1,·,-15
O=C(Nc1ccc(Cl)cc1)Oc1ccccc1N1CCSCC1,117,·
c1cncc(-c2nc(NCCSCc3ccco3)c3ccccc3n2)c1,5.9*,-8
COc1cc(NC(=O)CNc2cc(Cl)cc(Cl)c2)cc(OC)c1,108,-2
O=C(c1cccc(C(=O)N2CCCCC2)c1F)N1CCCCC1,84,·
NC(=O)c1c(NC(=O)C2=COCCO2)sc2c1CCCC2,·,22
Cc1ccc(S(=O)(=O)C(=O)Nc2cccc3nsnc23)cc1,124,-4
O=C(NCCc1ccccc1)c1ccc(CS(=O)Cc2cccc(Cl)c2)o1 (centres undefined),86,2
COc1cccc(OC)c1C(=O)N[C@@H]1C(=O)N2[C@@H]1SC(C)(C)[C@@H]2C(=O)O,-0.7*,·
Cc1cc(C(=O)/C(C#N)=N/Nc2cccc(Cl)c2)n(C(C)(C)C)n1,5.4*,21
O=C(CSc1nc(-c2ccccc2F)nc2cc(=O)[nH]n12)Nc1cccc(C(F)(F)F)c1,2.8*,·
Cc1ccc(C(C)C)c(OCCn2ccnc2)c1,59,-19
CCc1cc(=O)oc2c(O)c(O)ccc12,102,11
NC(=S)NNc1ccc(F)cc1,70,18
O=C(OCC(=O)N1CCCC1)c1ccc2ncsc2c1,89,13
CC(C)(O/N=C(\C(=O)N[C@@H]1C(=O)N2C(C(=O)[O-])=C(C[n+]3ccccc3)CS[C@H]12)c1csc(N)n1)C(=O)O,77,·
CC1CCCN(CC(C)(C)N)C1 (centres undefined),91,3
Cc1cccc(C(=O)Nc2ccc3[nH]c(=O)[nH]c3c2)c1,86,12
NS(=O)(=O)c1ccc(CCNC(=O)Nc2cccc(Cl)c2)cc1,67,13
O=C(O)c1cn(C2CC2)c2cc(N3CCNCC3)c(F)cc2c1=O,0.7*!,·
C(=C\c1ccccc1)/CSc1ncnc2ccccc12,89,0
C[C@H]1O[C@@H](n2cc(F)c(=O)[nH]c2=O)[C@H](O)[C@@H]1O,1.1*,·
CC(=O)N1CCN(c2ccc(OC[C@H]3CO[C@](Cn4ccnc4)(c4ccc(Cl)cc4Cl)O3)cc2)CC1,1.2*!,·
CS(=O)(=O)c1nc(Oc2cccc(C(F)(F)F)c2)cc(Oc2cccc(C(F)(F)F)c2)n1,32*,8
